# Out of some 31,000 sequences screened, about 1,400 (4.5%) were called active.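 Rule for the calls: active = median seed-adjusted z-score above 1 or below -1; inactive = the rest.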 The full list was thinned out, with actives kept by preference.
# Test: Novel Modifiers of Survival Motor Neuron (SMN) Protein: Gene Identification via Genome-wide siRNA Screen;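 note: luminescence tracks full-length SMN protein made from the SMN2 reporter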
# Settings: HEK293T SMN2-luciferase reporter, siRNA knockdown, 72 h; actives lie on both sides
# Outline: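 Genome-wide siRNA screen (10418 genes, 3 siRNAs each, 1 pmol per well) by reverse transfection in HEK293T cells stably carrying an SMN2-luciferase reporter; luminescence after 72 hours, normalized to negative-control siRNA, log10-transformed, MAD-scored.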
row,Sequence,median seed-adjusted z-score
1,GGAUGACAUGUCUAGCAUUTT against NXF1,-4.46 (active)
2,GCAAUUACAUGAGCGAGCATT against PLK1,-2.57 (active)
3,GCUUUGAAACUACAGAUGATT against HNRNPA3,0.915 (inactive)
4,UGAGAGCUCUAGAUAUGAATT against ZNF768,0.169 (inactive)
5,GAGUCAUAGUUGCAGCUGATT against PSMB5,-1.37 (active)
6,GCAUCGCAAGAGCUGCAAATT against DPYD,-0.112 (inactive)
7,AACCUAUGCGUAUCCAGUATT against SNRPA,-2.09 (active)
8,CAACAUUGGAAAAUACAGATT against LAP3,0.0175 (inactive)
9,GGAGAGAGGUCCAGUCUGATT against BIRC7,-1.44 (active)
10,GGUCAAACAAUGUCGCUUUTT against COPB2,-0.61 (inactive)
11,GUAUCGCUGUUUCUACGGUTT against LILRA1,-0.231 (inactive)
12,GGAACUUACGAUGCAGGAATT against GALNT13,-0.0149 (inactive)
13,GGGUUCCAGUAACCAGUGATT against RPP21,-1.09 (active)
14,AGUUCACCCUCGUACUCUATT against FURIN,0.0975 (inactive)
15,CGGUUGGAGUUGGAUGACATT against TRIB3,0.00635 (inactive)
16,AGUUAUUGCUACUUCAGAATT against CX3CR1,-0.292 (inactive)
17,GCAGCAAACUGACGGAGAATT against PCTK3,0 (inactive)
18,GCUGGUCCCUUGGAUAAGATT against MED1,-0.855 (inactive)
19,GGACUUAAGCGACAACGCATT against RANGAP1,-0.0379 (inactive)
20,CGAUGGACAGUGUCUCUUATT against ALG6,0.106 (inactive)
21,GAAUAUCUAGGUACAUGGATT against ADCY10,-0.573 (inactive)
22,CCAACAAACUCACCAUACATT against KREMEN1,0 (inactive)
23,CCAUCGUGGUAGAUCCGUUTT against CBL,-0.417 (inactive)
24,CGCUGACCCUGGAGAUGUATT against CALY,0.216 (inactive)
25,CCAAACGAUUUAUACCUAATT against IPMK,-0.00138 (inactive)
26,CAUUGUCGUUGGUGCAGUATT against ADCY10,-0.573 (inactive)
27,GGGCGAGUAUUAUGACUAUTT against MYO15A,0.0508 (inactive)
28,GCAUGAUGGUAUUGAGCUUTT against MS4A6A,0.174 (inactive)
29,GCCUGGAUGAAUUCGAUUATT against UBE4A,-0.285 (inactive)
30,AGUACUUCCUGACGAUGGATT against CST6,-0.237 (inactive)
